Screening results from PubChem.
PINK1 expr mod: changes PINK1 expression; PINK1 immunofluorescence, high-content cytometry, 24 h; Potency, µM (titrated, usually from 76.6 µM), for inactives: top-dose activation (PINK1 increase), most hits filed as activators; 410,000 compounds, 0.2% hits; AID 624263; active = well fitted activation curve with a large enough effect; inconclusive = small, poorly fitted or top-dose-only effect; cell line not stated here; note: % of control where 0% means no effect; nearly all actives have a fitted effect of over 65% in size
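A stable cell line was treated with compounds at 5 concentrations for 24 hours, with CCCP as control. PINK1 levels and mitochondrial localization were measured by immunofluorescence with mitochondrial, cell and nuclear markers after fixation, read by laser-scanning cytometry.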
MCF10A rerep: DNA re-replication induction in MCF 10a cells. MCF 10A DNA re-replication, Hoechst nuclear intensity, 48 h. Potency, µM (highest dose often 46.1 µM), without a hit: top-dose activity, positive = re-replication, hits mostly activators. 350,000 compounds, 2.9% hits. AID 624296; note: % of control where 0% means no effect; nearly all actives have a fitted effect of over 50% in size
KB-3-1 cytotox: KB-3-1 parental cell cytotoxicity; KB-3-1 viability, CellTiter-Glo ATP luminescence, 72 h; Potency, µM (top dose mostly 46.1 µM), hits mostly cytotoxic; 400,000 compounds, 1.4% hits; AID 1347075; note: % is set by controls: 0 for no effect and ±100 for the full control effect; nearly all actives have a fitted effect of over 60% in size
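Cells are dispensed, compounds pinned in, plates held at 37 °C for 72 h, then CellTiter-Glo is added and luminescence read after 10 minutes. Cell line: parental KB-3-1 in phenol-red-free DMEM, 10% FBS.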
SW480 rereplic: inducers of DNA re-replication in SW480 colon cancer cells. Potency, µM (doses to about 46.1 µM), for the others: at the highest dose re-replication activation, hits mostly activators. SW480 DNA re-replication, Hoechst DNA content imaging, 48 h. 340,000 compounds, 1.8% hits; note: % of control where 0% means no effect; nearly all actives have a fitted effect of over 55% in size
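Quantitative HTS format with DMSO vehicle controls; 48 hr drug incubation at 37 C, then 40 min Hoechst staining and scanning imager measurement at 405 nm excitation.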
KB-V1 cytotox: KB-V1 MDR subline cytotoxicity; KB-V1 MDR cells viability, CellTiter-Glo, 72 h; Potency, µM (highest dose often 46.1 µM), actives largely listed as cytotoxic; 400,000 compounds, 3.4% hits; AID 1347076; note: % is set by controls: 0 for no effect and ±100 for the full control effect; nearly all actives have a fitted effect of over 60% in size
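Compound-treated KB-V1 multidrug-resistant cells, 72 h, 37 degrees C; viability by CellTiter-Glo. Fitted qHTS curves give the values.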
The depositor's hits bear a star; i = inactive; ? = inconclusive; . = no result shown; [ ] = another dose, or the depositor's remark. A selection: hits, their analogues and other compounds. The true share with any hit is near 6.7%. Unless noted, calls come from the whole dose curve; as a rule, active = well fitted curve in the direction sought with a large enough effect; inconclusive = small, poorly fitted or top-dose-only effect, or another doubt; inactive = no such curve, though single readings can be large; an effect the other way counts as inactive or inconclusive. Potency is the fitted concentration of half-maximal effect.

SMILES	PINK1 expr mod	MCF10A rerep	KB-3-1 cytotox	SW480 rereplic	KB-V1 cytotox
O=C(Cn1c(COc2ccc(Cl)cc2)nc2ccccc21)NCC(F)(F)F	2%	1%	i	-4%	i
CC(C)n1c(=NC(=O)c2ccco2)c(C#N)cc2c(=O)n3ccccc3cc21	8%	8.9µM*	?	13µM*	i
O=C1c2c(-c3ccc(Br)cc3)noc2CCN1Cc1cn(C2CCCC2)nn1	.	.	?	.	21µM*
Fc1ccc(F)c(C2=NNC(=Nc3ccccc3F)SC2)c1	35µM*	21µM*	?	?	?
CN1/C(=C\C(=S)NC(=O)c2ccc([N+](=O)[O-])cc2)C(C)(C)c2ccccc21	7%	-2%	i	2%	i
CN(C)C(=O)c1cccc(-c2cc(NC=O)c3ncc(-c4ccc(F)cc4)n3c2)c1	-1%	.	?	.	21µM*
COc1ccc(-c2cc(C(F)(F)F)nc(N3CCN(C)CC3)n2)cc1	10%	?	?	-3%	12µM*
Cc1nc2ccccc2c2nc(NC(=O)Cc3ccccc3)nn12	3%[38.3 µM]	22%	?	3%	18µM*
CCN1C(c2ccc(F)cc2)=CS/C1=C(/C#N)c1nnc2n1-c1ccccc1SC2	4%	.	i	.	i
CCCCCCCCC(c1nc2cc(C)c(C)cc2[nH]1)n1c(=O)c(-c2ccccc2Br)nc2ccccc21 (stereo not drawn)	3%	.	i	.	i
Clc1cccc(Nc2c3c(nc4ncnn24)CCC3)c1	-6%[38.3 µM]	17%	i	-3%	?
N#Cc1cccc(NC(=O)N2CCC3(CC2)CCN(C(=O)c2cccc(F)c2)CC3)c1	0%	.	.	.	.
CSc1ccc(OC2(C)CCN(Cc3ccc(-c4ccccn4)cc3)C2)cc1 (stereo not drawn)	22%	.	i	.	i
CCOc1ccc(NC(=O)Cn2c(=O)n(Cc3ccccc3)c(=O)c3c4c(sc32)CN(C(C)=O)CC4)cc1	1%	.	i	.	i
CCOC(=O)c1[nH]c(C)c(C(=O)OCc2ccccc2F)c1C	8%	8.2µM*	4.6µM*	7.3µM*	2.3µM*
COc1ccc(C(=O)NC(=S)Nc2ccccc2N2CCOCC2)cc1Br	-2%	?	i	-1%	16µM*
Cc1ccc(C)c(Sc2ccc(NC(=O)CCN3C(=O)NC4(CCCC4)C3=O)cc2)c1	0%	23µM*	i	6%	i
COc1ccccc1-c1noc2c1C(=O)N(Cc1cn(-c3ccccc3)nn1)CC2	1%	.	?	.	i
CCNC(=S)NNC(=O)c1cc(-c2cccc(C)c2)nc2ccccc12	0%[38.3 µM]	2%	?	-9%	?
COc1ccc(Oc2nc3c(c(=O)n(C)c(=O)n3C)n2Cc2ccccc2Cl)cc1	1%	.	i	.	i
CCOc1ccc(C(=O)NCC(=O)Nc2ccc3c(c2)OCO3)cc1OCC	-6%	8%	i	-78%	i
O=C(NCc1cccnc1)C1CCN(c2ccc(S(=O)(=O)N3CCOCC3)cc2Cl)CC1	9%	11%	23µM*	?	i
CCCCNC(=O)C1CCN(c2nc(C)cc(C)n2)CC1	-1%	5%	i	-81%	i
O=C(O)c1ccc(COc2ccccc2Cl)cc1	2%[38.3 µM]	21%	i	2%	i
C=CCCCCCCCCCCCc1ccco1	3%	.	.	.	.
SMILES	PINK1 expr mod	MCF10A rerep	KB-3-1 cytotox	SW480 rereplic	KB-V1 cytotox
COc1ccc2c(CN3CCN(c4ccccc4F)CC3)cc(=O)oc2c1	1%	.	i	.	i
O=[N+]([O-])c1ccc(NC(c2ccccc2)c2ccc3cccnc3c2O)cc1 (stereo not drawn)	-3%	?	4.6µM*	0.82µM*	?
CC(C)SC1=NC(C)(C)C=C(/C=C/c2ccc(Cl)cc2Cl)N1	-2%	8.2µM*	?	?	i
O=C(CN1C(=O)COc2ccc(S(=O)(=O)N3CCCCC3)cc21)NCCc1ccc(Cl)cc1	1%	.	.	.	.
Cc1cccc(N2CCN(C(=O)CC(NC(=O)c3ccccc3)c3ccccc3)CC2C)c1 (stereo not drawn)	0%	2%	?	-30%	3.7µM*
O=c1c2ccccc2oc2cc(NCCCn3ccnc3)ccc12	-1%	21µM*	i	?	i
CCOC(=O)Cn1c(=NC(=O)C2COc3ccccc3O2)sc2cc(S(N)(=O)=O)ccc21 (stereo not drawn)	4%	0%	i	-3%	i
COc1ccc(O)c(CN2CCC3(CCC(CNC(=O)c4ccco4)O3)CC2)c1 (stereo not drawn)	0%	.	.	.	.
Cc1ncc2c(c1CNC(=O)c1cncs1)CCN(C(=O)c1cc(F)c(F)cc1F)C2	-1%	.	.	.	.
Cn1c(-c2ccccc2)n[nH]c1=S	-2%	1%	i	-9%	i
CC1=CC(C)(C)N(C(=O)CSc2nnc(-c3ccc(C)cc3)o2)c2ccc(C)cc21	3%	?	?	16%	8.2µM*
Cc1[nH]c2ccccc2c1C(=O)c1cc(Cc2ccccc2)sc1N	.	.	21µM*	.	18µM*
CCOC(=O)Cc1csc(NC(=O)CCc2ccc(S(=O)(=O)N3CCOCC3)cc2)n1	1%[38.3 µM]	?	i	23µM*	i
COC(=O)c1[nH]c2c(c1C)C(=O)CC(c1ccc(OC)c(OC)c1)C2 (stereo not drawn)	1%	-3%	i	-5%	i
CCCS(=O)(=O)NC(=O)C1(C)CCN(C(=O)c2ccccc2F)C1 (stereo not drawn)	0%	.	i	.	i
Cc1ccc(S(=O)(=O)Nc2ccc3c(c2)CCC3)cc1	?	12%	?	-96%	21µM*
COc1ccc(S(=O)(=O)N2CCC(C(=O)Nc3ccc4c(c3)OCCO4)CC2)cc1OC	-25%[38.3 µM]	2%	i	9%	18µM*
Cc1ccc(S(=O)(=O)/N=C2\C=C(Nc3ccc(O)cc3)C(=O)c3ccccc32)cc1	-1%	3.3µM*	4.1µM*	6.3µM*	?
CC(=O)Nc1ccc(-c2ccnc3c2CC(C)(C(=O)Nc2cccc(OC(F)(F)F)c2)O3)cc1 (stereo not drawn)	8%	.	?	.	?
OC(Cc1ccccc1Br)c1ncc(-c2ccc(Cl)cc2)[nH]1 (stereo not drawn)	3%	.	i	.	?
O=C(NCCN1CCOCC1)c1ccc(Cl)c([N+](=O)[O-])c1	0%	-10%	i	1%	i
O=S(=O)(c1ccccc1)c1ncc(C(F)(F)F)cc1Cl	-2%	6.3µM*	i	?	i
Cc1ccc2[nH]c(=O)c(CN(CCO)Cc3nnnn3Cc3ccco3)cc2c1	0%	.	?	.	?
CCn1c(C)c(C2=CCN(S(=O)(=O)c3ccccc3)CC2)c2ccccc21	-1%	?	?	?	10µM*
